Test results reported in PubChem BioAssay (NCI).
About 83,000 compounds went through this panel and 20% of them were active in at least one assay; those are over-represented in the sample as a whole.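 Method: cells in 96-well plates; compound added at one concentration; 48 h incubation; percent growth measured; values under 10 scored active.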 Activity calls are given as the source filed them.

How the values were obtained:
Assay in all cases: NCI-60 one-dose screen, 48 h (100 = growth as untreated, 0 = no growth, -100 = all killed)
Conditions in all cases: 10 µM unless noted
HCT-15 colon = tested on: HCT-15 colon
HT29 colon = tested on: HT29 colon
SNB-75 CNS = tested on: SNB-75 CNS
SNB-19 CNS = tested on: SNB-19 CNS
U251 CNS = tested on: U251 CNS
SK-MEL-5 melanoma = tested on: SK-MEL-5 melanoma
UACC-62 melanoma = tested on: UACC-62 melanoma
LOX IMVI melanoma = tested on: LOX IMVI melanoma
SK-MEL-28 melanoma = tested on: SK-MEL-28 melanoma
SK-MEL-2 melanoma = tested on: SK-MEL-2 melanoma
EKVX NSCLC = tested on: EKVX NSCLC
SN12C renal = tested on: SN12C renal
UO-31 renal = tested on: UO-31 renal
TK-10 renal = tested on: TK-10 renal
ACHN renal = tested on: ACHN renal
CCRF-CEM leukemia = tested on: CCRF-CEM leukemia
MOLT-4 leukemia = tested on: MOLT-4 leukemia
A498 renal = tested on: A498 renal
PC-3 prostate = tested on: PC-3 prostate
CAKI-1 renal = tested on: CAKI-1 renal

Measured: growth

Oc1ccccc1/C=N/N1CCCCCC1
inactive: HCT-15 colon 93.7% | HT29 colon 97.6% | SNB-75 CNS 80.3% | SNB-19 CNS 97.1% | U251 CNS 120% | SK-MEL-5 melanoma 94.2% | UACC-62 melanoma 85.9% | LOX IMVI melanoma 96% | SK-MEL-28 melanoma 109% | SK-MEL-2 melanoma 103% | EKVX NSCLC 115% | SN12C renal 93.6% | UO-31 renal 83.1% | TK-10 renal 103% | ACHN renal 105% | CCRF-CEM leukemia 76% | MOLT-4 leukemia 95.1%

COc1ccc(/C=C/C(=O)c2cccc(NS(C)(=O)=O)c2)cc1
inactive: HCT-15 colon 67.5% | HT29 colon 49.1% | SNB-75 CNS 68.6% | SNB-19 CNS 87.9% | U251 CNS 37.6% | UACC-62 melanoma 76% | LOX IMVI melanoma 75% | SK-MEL-28 melanoma 110% | SK-MEL-2 melanoma 114% | EKVX NSCLC 94.6% | SN12C renal 82.8% | TK-10 renal 92.2% | ACHN renal 93.4% | A498 renal 101% | MOLT-4 leukemia 40.8%
active: CCRF-CEM leukemia 1.69%

CC(NNC(=S)N1CCCCCC1)c1ccc2ccccc2n1 (stereo not given)
active: UO-31 renal 9.9% | CAKI-1 renal -9.22%
inactive: HCT-15 colon 30.8% | HT29 colon 35.9% | SNB-75 CNS 71.4% | SNB-19 CNS 44.1% | PC-3 prostate 34.6% | SK-MEL-5 melanoma 30.9% | UACC-62 melanoma 11.3% | LOX IMVI melanoma 29.6% | SK-MEL-28 melanoma 54.7% | SK-MEL-2 melanoma 90.2% | SN12C renal 37.3% | TK-10 renal 41.9% | ACHN renal 16.7% | A498 renal 71.1% | MOLT-4 leukemia 28.3%

CSc1nc2nc3c(nc2c(=O)n1C)C(=O)c1ccccc1C3=O
active: HCT-15 colon -72.1% | HT29 colon -21.1% | SNB-75 CNS -98.3% | SNB-19 CNS -66.2% | PC-3 prostate -6.56% | SK-MEL-5 melanoma -96.4% | UACC-62 melanoma -68.2% | LOX IMVI melanoma -70.9% | SK-MEL-28 melanoma -60.7% | SK-MEL-2 melanoma -64.9% | SN12C renal -76.7% | UO-31 renal -86.1% | TK-10 renal -79.1% | ACHN renal -95% | CAKI-1 renal -35.3% | A498 renal -75.3% | MOLT-4 leukemia -11.9%

CC(=O)N1N=C(c2ccc(Cl)cc2)CC1c1c(C)nn(-c2ccccc2)c1N(C)Cc1ccccc1 (stereo not given)
inactive: HCT-15 colon 71% | HT29 colon 58.5% | SNB-75 CNS 80.3% | SNB-19 CNS 64.4% | U251 CNS 68.6% | PC-3 prostate 39.3% | UACC-62 melanoma 51% | SK-MEL-28 melanoma 88.1% | EKVX NSCLC 76.4% | SN12C renal 63.2% | UO-31 renal 50.2% | TK-10 renal 88.5% | ACHN renal 90.9% | A498 renal 71.6% | CCRF-CEM leukemia 73% | MOLT-4 leukemia 44.4%

COc1cc(-c2nc3nc4sc(C)c(C)c4c(=O)n3[nH]2)cc(OC)c1OC
inactive: HCT-15 colon 73.5% | HT29 colon 82.3% | SNB-75 CNS 80.1% | SNB-19 CNS 92.9% | PC-3 prostate 85.1% | UACC-62 melanoma 61.5% | LOX IMVI melanoma 81.7% | SK-MEL-28 melanoma 87.6% | SK-MEL-2 melanoma 80.1% | EKVX NSCLC 88% | SN12C renal 93.6% | UO-31 renal 54.7% | TK-10 renal 110% | ACHN renal 83.2% | CAKI-1 renal 61.8% | A498 renal 74.5% | CCRF-CEM leukemia 61% | MOLT-4 leukemia 68.3%

COc1cc(C(=O)c2cc3c(cc2C)OCO3)cc(OC)c1OC
inactive: HCT-15 colon 19.6% | SNB-75 CNS 22.7% | SNB-19 CNS 50.7% | PC-3 prostate 18.1% | UACC-62 melanoma 32.7% | LOX IMVI melanoma 19.7% | SK-MEL-28 melanoma 46.6% | SN12C renal 32.4% | UO-31 renal 44.8% | TK-10 renal 62.8% | ACHN renal 36.3% | CAKI-1 renal 13.5% | MOLT-4 leukemia 23.1%
active: HT29 colon 3.84% | A498 renal -2.13%

Fc1ccc(-c2nn3c(-c4cc(C(F)(F)F)cc(C(F)(F)F)c4)nnc3s2)cc1
inactive: HCT-15 colon 89.7% | HT29 colon 40.2% | PC-3 prostate 39.2% | SK-MEL-5 melanoma 56% | UACC-62 melanoma 53.3% | LOX IMVI melanoma 63.9% | SK-MEL-28 melanoma 72% | EKVX NSCLC 71.1% | SN12C renal 46.7% | UO-31 renal 29.2% | ACHN renal 11.6% | CAKI-1 renal 69.8% | CCRF-CEM leukemia 87% | MOLT-4 leukemia 93%
active: SNB-19 CNS 8.33% | U251 CNS 4.98% | SK-MEL-2 melanoma -33.3% | TK-10 renal -40% | A498 renal -18.5%

O=C1/C(=C/c2ccccc2Cl)CCc2ccccc21
inactive: HCT-15 colon 104% | HT29 colon 97.2% | SNB-75 CNS 105% | SNB-19 CNS 89.7% | PC-3 prostate 95.6% | SK-MEL-5 melanoma 102% | UACC-62 melanoma 94.2% | LOX IMVI melanoma 91.7% | SK-MEL-28 melanoma 101% | SN12C renal 94.6% | UO-31 renal 97.4% | TK-10 renal 89.4% | ACHN renal 112% | CAKI-1 renal 81.8% | MOLT-4 leukemia 90.9%

COc1ccc(/C=C2\CCc3ccccc3C2=O)cc1
inactive: HCT-15 colon 91.3% | HT29 colon 80.4% | SNB-75 CNS 69.3% | PC-3 prostate 82.1% | SK-MEL-5 melanoma 99.3% | UACC-62 melanoma 83% | LOX IMVI melanoma 77.2% | SK-MEL-28 melanoma 84.9% | SN12C renal 94.5% | UO-31 renal 87.5% | TK-10 renal 79.8% | ACHN renal 111% | CAKI-1 renal 50.8% | MOLT-4 leukemia 73.9%

O=C1Nc2ccc(Cl)cc2/C1=C/c1cccs1
inactive: HCT-15 colon 51.9% | HT29 colon 110% | SNB-75 CNS 84.2% | SNB-19 CNS 84.3% | PC-3 prostate 93.4% | SK-MEL-5 melanoma 85.7% | UACC-62 melanoma 86% | LOX IMVI melanoma 86.7% | SK-MEL-2 melanoma 108% | EKVX NSCLC 68.3% | SN12C renal 87.9% | UO-31 renal 44.8% | TK-10 renal 120% | ACHN renal 88.2% | CAKI-1 renal 79.5% | A498 renal 97.5% | CCRF-CEM leukemia 102% | MOLT-4 leukemia 91%

COc1ccc2c(c1)c(CC(=O)[Se]C)c(C)n2C(=O)c1ccc(Cl)cc1
inactive: HCT-15 colon 14.9% | SNB-19 CNS 24% | U251 CNS 14.9% | PC-3 prostate 24.2% | UACC-62 melanoma 33.6% | SK-MEL-2 melanoma 12.4% | UO-31 renal 14.7% | ACHN renal 10.4% | CCRF-CEM leukemia 13%
active: HT29 colon 2.05% | SK-MEL-5 melanoma -63.9% | LOX IMVI melanoma -69.5% | SK-MEL-28 melanoma -7.85% | EKVX NSCLC -26.7% | SN12C renal -4.23% | TK-10 renal -58.4% | CAKI-1 renal -35.1% | MOLT-4 leukemia 6.33%

O=C(Nc1nc(-c2ccc(Cl)cc2)cs1)c1cc(-c2ccc(Br)cc2)nc2ccc(Cl)cc12
active: HT29 colon 9.1%
inactive: HCT-15 colon 10.8% | SNB-75 CNS 32.7% | SNB-19 CNS 56% | PC-3 prostate 40.2% | SK-MEL-5 melanoma 14% | UACC-62 melanoma 42% | SK-MEL-28 melanoma 52.9% | SK-MEL-2 melanoma 22.8% | EKVX NSCLC 77.3% | SN12C renal 35.8% | UO-31 renal 34.7% | TK-10 renal 130% | ACHN renal 63.6% | CAKI-1 renal 81.4% | CCRF-CEM leukemia 39.2% | MOLT-4 leukemia 18.5%

CCN1CCN(c2nc(NNC(=O)Cc3ccccc3)nc(N3CCN(C(c4ccccc4)c4ccccc4)CC3)n2)CC1
inactive: HCT-15 colon 22.9% | SNB-19 CNS 84.2% | U251 CNS 19.1% | PC-3 prostate 63.7% | UACC-62 melanoma 84.7% | SK-MEL-28 melanoma 92.6% | SK-MEL-2 melanoma 37.6% | EKVX NSCLC 75.7% | SN12C renal 77.9% | UO-31 renal 61.7% | TK-10 renal 89.1% | ACHN renal 86.4% | CAKI-1 renal 39.5% | CCRF-CEM leukemia 42.6% | MOLT-4 leukemia 38.5%
active: HT29 colon -7.32% | SK-MEL-5 melanoma 2.68% | LOX IMVI melanoma -54.9%

Nc1nc(Nc2ccccc2SSc2ccccc2Nc2nc(N)nc(C(Cl)(Cl)Cl)n2)nc(C(Cl)(Cl)Cl)n1
inactive: HCT-15 colon 41% | HT29 colon 97.4% | SNB-19 CNS 70.2% | U251 CNS 32.1% | PC-3 prostate 44.3% | SK-MEL-5 melanoma 50.9% | UACC-62 melanoma 70% | SK-MEL-28 melanoma 89.2% | SK-MEL-2 melanoma 72.3% | EKVX NSCLC 67.5% | SN12C renal 19.3% | TK-10 renal 116% | CAKI-1 renal 52.2% | CCRF-CEM leukemia 45.5% | MOLT-4 leukemia 46.7%
active: LOX IMVI melanoma -24.3% | UO-31 renal -38.5% | ACHN renal -25.3%

O=[N+]([O-])c1ccc(NS(=O)(=O)c2ccc(Cl)c(Cl)c2)cc1
inactive: HCT-15 colon 88.7% | HT29 colon 102% | SNB-75 CNS 86.7% | SNB-19 CNS 70.1% | PC-3 prostate 66.5% | SK-MEL-5 melanoma 40.2% | UACC-62 melanoma 38.8% | LOX IMVI melanoma 93.3% | SK-MEL-28 melanoma 78.4% | SN12C renal 60.9% | UO-31 renal 70% | TK-10 renal 94.3% | ACHN renal 94% | CAKI-1 renal 65.2% | A498 renal 55.9% | MOLT-4 leukemia 81.3%

N#Cc1ccc(-c2csc(Nc3ccc4nc5n(c(=O)c4c3)CCC5)n2)cc1
inactive: HCT-15 colon 98.2% | HT29 colon 105% | SNB-19 CNS 98.1% | U251 CNS 96% | PC-3 prostate 110% | SK-MEL-5 melanoma 97.4% | UACC-62 melanoma 100% | LOX IMVI melanoma 101% | SK-MEL-28 melanoma 104% | SK-MEL-2 melanoma 95.4% | EKVX NSCLC 99% | SN12C renal 104% | UO-31 renal 100% | TK-10 renal 110% | ACHN renal 108% | CAKI-1 renal 102% | CCRF-CEM leukemia 51.8% | MOLT-4 leukemia 92.8%

Nc1nc(Nc2ccccc2SSc2ccccc2Nc2nc(N)nc(-c3ccc(I)cc3)n2)nc(-c2ccc(I)cc2)n1
active: LOX IMVI melanoma -0.613% | UO-31 renal -92.2%
inactive: HCT-15 colon 36.4% | HT29 colon 97.8% | SNB-19 CNS 37.4% | U251 CNS 34.5% | PC-3 prostate 19.1% | SK-MEL-5 melanoma 81.4% | UACC-62 melanoma 81.6% | SK-MEL-28 melanoma 94.7% | SK-MEL-2 melanoma 103% | EKVX NSCLC 52.2% | SN12C renal 23.4% | TK-10 renal 104% | ACHN renal 19.2% | CAKI-1 renal 59.7% | CCRF-CEM leukemia 50.3% | MOLT-4 leukemia 71.7%
